Growth data for six compounds are collected here from PubChem BioAssay (NCI).

Some test systems named below: NCI-H23 lung; NCI-H226 lung; NCI-H322M lung; HOP-62 NSCLC; HOP-92 NSCLC; A549/ATCC NSCLC; 786-0 renal; COLO 205 colon; DU-145 prostate; K-562 leukemia; MALME-3M melanoma; MDA-MB-231 breast; RXF 393 renal; SF-268 CNS; SF-295 CNS; SF-539 CNS; UACC-257 melanoma; M14 melanoma.
Assay in all cases: NCI-60 one-dose screen, 48 h (100 = growth as untreated, 0 = no growth, -100 = all killed)
Common to all, as to settings: 10 µM unless noted

SMILES strings stand for the structures. This is part of a sample that, as a whole, favours compounds with a hit. Of some 83,000 tested, about 20% had one in any assay.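 Values shown are percent growth following 48 h exposure of cells in 96-well plates to a single concentration of compound; below 10 was considered active.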 Unmarked numbers belong to inactive results. The source made the active and inactive calls.

For `Cc1cc2c(cc1C)[n+](Cc1ccc3ccccc3c1)cn2Cc1ccc2ccccc2c1`, the growth in the assay with NCI-H23 lung was -71.8% (active); in the assay on NCI-H226 lung, -25.5% (active); in the assay on NCI-H322M lung, -8.28% (active); in the assay with HOP-62 NSCLC it was -73% (active); in the assay on HOP-92 NSCLC it was -80.8% (active); with A549/ATCC NSCLC, -71.3% (active). The growth in the assay with 786-0 renal was -88.9% (active); in the assay on COLO 205 colon it was -67.8% (active); in the assay on DU-145 prostate it was -89.5% (active); in the assay on K-562 leukemia it was -57.3% (active); with MALME-3M melanoma it was -78.7% (active); in the assay with MDA-MB-231 breast, -75.7% (active). Moreover, the growth in the assay on RXF 393 renal is -87% (active); in the assay on SF-268 CNS, -81.2% (active); in the assay on SF-295 CNS, -80.9% (active); in the assay on SF-539 CNS, -93.2% (active); with UACC-257 melanoma, -55.6% (active); with M14 melanoma it was -78.8% (active).

On to `c1ccc2c(-c3nc4ccccc4[nH]3)cccc2c1`, for which the growth was 44.2% in the assay on NCI-H23 lung; 79% in the assay on NCI-H226 lung; 64.5% in the assay with NCI-H322M lung; 43% in the assay on HOP-62 NSCLC; 53.3% with HOP-92 NSCLC; 55.5% with 786-0 renal. The growth in the assay on COLO 205 colon was 24.6%; with DU-145 prostate, 33.6%; in the assay with K-562 leukemia it was 14.5%; with MALME-3M melanoma it was 38.1%; with MDA-MB-231 breast, 41.4%; in the assay on RXF 393 renal, 31%. Moreover, the growth in the assay on SF-268 CNS is 61.4%; in the assay on SF-295 CNS it was 61.4%; with SF-539 CNS it was 37.1%; with UACC-257 melanoma, 35.7%; in the assay with M14 melanoma, 3.75% (active).

Regarding `COC(=O)[C@H](Cc1cn(C)cn1)NC(=O)[C@H](C)NC(=O)Nc1cc(C(F)(F)F)cc(C(F)(F)F)c1`, the growth with NCI-H23 lung is -60.9% [100 µM] (active); with NCI-H226 lung it was -33.9% [100 µM] (active); in the assay with NCI-H322M lung, -54.6% [100 µM] (active); in the assay with HOP-62 NSCLC it was -95.3% [100 µM] (active); with HOP-92 NSCLC, -95.3% [100 µM] (active); in the assay with A549/ATCC NSCLC, -25% [100 µM] (active). Also, the growth with 786-0 renal is -80.8% [100 µM] (active); in the assay on COLO 205 colon it was -92% [100 µM] (active); with DU-145 prostate it was -80.3% [100 µM] (active); with K-562 leukemia, -26.6% [100 µM] (active); with MALME-3M melanoma, -81.3% [100 µM] (active); with MDA-MB-231 breast it was -76.4% [100 µM] (active). Also, the growth was -83.1% [100 µM] (active) with RXF 393 renal; -77% [100 µM] (active) in the assay on SF-268 CNS; -82.2% [100 µM] (active) in the assay on SF-295 CNS; -95.1% [100 µM] (active) in the assay on SF-539 CNS; -92.9% [100 µM] (active) in the assay on UACC-257 melanoma; -85.2% [100 µM] (active) with M14 melanoma.

Turning to `O=C1C(=O)c2c(nc3ccc(Cl)cn23)-c2ccccc21`, the growth with NCI-H23 lung was -45.4% (active); with NCI-H226 lung it was -53.9% (active); with NCI-H322M lung it was -92.1% (active); in the assay on HOP-62 NSCLC it was -87.9% (active); in the assay on HOP-92 NSCLC, -79.8% (active); in the assay on A549/ATCC NSCLC, -80.8% (active). Also, the growth is -100% (active) with 786-0 renal; -100% (active) with COLO 205 colon; -100% (active) in the assay with DU-145 prostate; -100% (active) in the assay with K-562 leukemia; -81.8% (active) in the assay with MALME-3M melanoma; -59% (active) with MDA-MB-231 breast. Moreover, the growth was -100% (active) with RXF 393 renal; -95.3% (active) in the assay with SF-268 CNS; -80.3% (active) in the assay on SF-295 CNS; -100% (active) with SF-539 CNS; -93.3% (active) with UACC-257 melanoma; -98.7% (active) with M14 melanoma.

For `CS(=O)(=O)N1CCN(Cc2cc3nc(-c4cccc5[nH]ncc45)nc(N4CCOCC4)c3s2)CC1` (tested in a mixture with another compound), the growth in the assay with NCI-H23 lung is 23.4%; with NCI-H226 lung, 8.7% (active); with NCI-H322M lung it was 3.39% (active); in the assay with HOP-62 NSCLC it was 23.6%; with HOP-92 NSCLC it was -37.6% (active); in the assay with A549/ATCC NSCLC, 4.32% (active). The growth was -10.5% (active) with 786-0 renal; 8.18% (active) in the assay on COLO 205 colon; 21.3% in the assay on DU-145 prostate; 58.5% in the assay on K-562 leukemia; -15.2% (active) in the assay on MALME-3M melanoma; 42.9% in the assay on MDA-MB-231 breast. Moreover, the growth in the assay on RXF 393 renal was -34.2% (active); with SF-268 CNS, 31.4%; in the assay on SF-295 CNS, 1.83% (active); with SF-539 CNS it was 3.67% (active); in the assay on UACC-257 melanoma, 20%; with M14 melanoma it was 25%.

With `Nc1ccc(N=Nc2ccccc2)cc1[N+](=O)[O-]`, the growth in the assay on NCI-H23 lung is 90.7%; in the assay on NCI-H226 lung, 86%; in the assay on NCI-H322M lung, 80.5%; in the assay on HOP-62 NSCLC, 91.9%; with HOP-92 NSCLC, 91.7%; with A549/ATCC NSCLC it was 85.9%. Besides, the growth with 786-0 renal is 107%; in the assay on COLO 205 colon it was 95%; with DU-145 prostate, 109%; with K-562 leukemia, 87.4%; in the assay on MDA-MB-231 breast, 65.8%; in the assay with RXF 393 renal, 104%. Further, the growth in the assay with SF-268 CNS was 85.3%; with SF-295 CNS it was 113%; in the assay with SF-539 CNS, 92.6%; with UACC-257 melanoma, 103%; in the assay with M14 melanoma, 104%.
